Reference: PubChem BioAssay (NCI)
This is part of a sample that, as a whole, favours compounds with a hit. Of some 83,000 tested, about 20% had one in any assay.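 Cell lines were cultured in 96-well plates, exposed to a single compound concentration, and assessed for percent growth 48 hours later.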 Unmarked numbers belong to inactive results. Activity calls are given as the source filed them. How the source made its calls: active means growth percent below 10; inactive means the rest.

Tests used:
Assay in all cases: NCI-60 one-dose screen, 48 h (100 = growth as untreated, 0 = no growth, -100 = all killed)
Settings in all cases: 10 µM unless noted
NCI-H23 lung = test system: NCI-H23 lung
NCI-H226 lung = test system: NCI-H226 lung
NCI-H322M lung = test system: NCI-H322M lung
HOP-62 NSCLC = test system: HOP-62 NSCLC
NCI-H460 lung = test system: NCI-H460 lung
HOP-92 NSCLC = test system: HOP-92 NSCLC
A549/ATCC NSCLC = test system: A549/ATCC NSCLC
786-0 renal = test system: 786-0 renal
COLO 205 colon = test system: COLO 205 colon
DU-145 prostate = test system: DU-145 prostate
K-562 leukemia = test system: K-562 leukemia
MDA-MB-231 breast = test system: MDA-MB-231 breast
RXF 393 renal = test system: RXF 393 renal
SF-268 CNS = test system: SF-268 CNS
SF-295 CNS = test system: SF-295 CNS
SF-539 CNS = test system: SF-539 CNS
UACC-257 melanoma = test system: UACC-257 melanoma
M14 melanoma = test system: M14 melanoma

Compound	growth (NCI-H23 lung)	growth (NCI-H226 lung)	growth (NCI-H322M lung)	growth (HOP-62 NSCLC)	growth (NCI-H460 lung)	growth (HOP-92 NSCLC)	growth (A549/ATCC NSCLC)	growth (786-0 renal)	growth (COLO 205 colon)	growth (DU-145 prostate)	growth (K-562 leukemia)	growth (MDA-MB-231 breast)	growth (RXF 393 renal)	growth (SF-268 CNS)	growth (SF-295 CNS)	growth (SF-539 CNS)	growth (UACC-257 melanoma)	growth (M14 melanoma)
O=C1N=C(N2CCOCC2)S/C1=C\c1cn(-c2ccccc2)nc1-c1ccccc1	95.2%	78.8%	73.3%	68.5%	67.3%	94.6%	94.8%	25.6%	122%	69.9%	92.9%	52.7%	51.8%	74.8%	48.4%	28.4%	81.9%	–
O=C(Oc1cccc2ccccc12)c1ccccc1C(=O)c1ccccc1	93%	105%	101%	101%	93.2%	54.5%	88.3%	103%	112%	99.3%	5.05% (active)	85.7%	98.3%	79%	98.5%	103%	90.4%	93.4%
O=[N+]([O-])c1ccc(N=Nc2c(Cl)cc(O)cc2Cl)cc1	-23.4% (active)	10.3%	-11.9% (active)	4.04% (active)	-4.31% (active)	3.34% (active)	16.4%	-20.1% (active)	35.2%	11.1%	1.93% (active)	-35.6% (active)	7.36% (active)	-5.79% (active)	-55.6% (active)	-2.1% (active)	-21.5% (active)	-30% (active)
O=c1c2c(=NCCCN3CCCC3)cc3c(=O)n(CCCN4CCCC4)c(=O)c4c(NCCCN5CCCC5)cc(c(O)n1CCCN1CCCC1)c2c4-3	-2.37% (active)	-26.3% (active)	-29.5% (active)	-13.7% (active)	-32.1% (active)	0.433% (active)	7.79% (active)	-13.9% (active)	-68.4% (active)	-16.1% (active)	6.04% (active)	-9.58% (active)	-67.6% (active)	-7.1% (active)	-42.5% (active)	-32.6% (active)	-29.8% (active)	-63.1% (active)
Cn1c(=O)c2[nH]c(=S)n(Cc3ccccc3)c2n(C)c1=O	93.1%	104%	118%	70%	110%	91.8%	95.2%	102%	109%	105%	84.6%	101%	120%	95.8%	118%	93.8%	90.4%	99.7%
CN(C)CCC(=O)Nc1ccc(-n2cc(-c3cccc(NC(=S)Nc4cccc(-c5cn(-c6ccc(NC(=O)CCN(C)C)cc6)nn5)c4)c3)nn2)cc1	89.1%	135%	92.4%	105%	95.6%	101%	88.6%	101%	99.4%	115%	18.6%	107%	135%	98.6%	65.3%	97.6%	117%	112%
O=C1OC(Oc2ccccc2)(c2ccccc2)c2ccccc21 (centres undefined)	105%	107%	128%	106%	99.1%	88%	95%	101%	112%	108%	55.3%	98.3%	120%	95.3%	150%	100%	112%	111%
CCOC(CNCc1cc(C)c2[nH]c3ccccc3c2c1C)OCC	82.2%	70%	83.2%	98.1%	89.1%	64.1%	81%	65%	-25.4% (active)	109%	34.3%	63%	73.2%	86.2%	60.2%	83.7%	76%	64.9%
COc1ccc(C2CC(c3ccc4c(c3)OCO4)=NN2C=O)cc1 (centres undefined)	100%	87.6%	107%	102%	102%	89.2%	95.8%	89.5%	115%	107%	90.3%	84.2%	100%	108%	113%	98.8%	110%	102%
CC(=O)Nc1cc2c3c(cccc3c1)-c1ccccc1-2	89.1%	37.4%	79.9%	103%	64.4%	78.9%	34%	50.4%	107%	97.7%	71.9%	67.5%	92.4%	39%	92.9%	39.7%	88.8%	99.6%
N#CC1c2ccccc2C=CN1C(=O)N(c1ccccc1)c1ccccc1 (centres undefined)	66.6%	95.9%	103%	101%	101%	45.6%	91.4%	95.5%	-41.6% (active)	42.9%	5.35% (active)	70.6%	2.13% (active)	79.6%	67.7%	109%	-1.11% (active)	42.5%
CN1CCN(CCCCCN=c2cc3c(=O)n(CCCCCN4CCN(C)CC4)c(=O)c4c(NCCCCCN5CCN(C)CC5)cc5c(O)n(CCCCCN6CCN(C)CC6)c(=O)c2c5c4-3)CC1	34.1%	0.125% (active)	-23.2% (active)	14.6%	5.16% (active)	2.86% (active)	5.01% (active)	92.9%	-15.4% (active)	0.918% (active)	8.94% (active)	-34% (active)	64.4%	-2.31% (active)	36.4%	10.4%	-11.4% (active)	–
Cc1cccc2nnc(-c3ccccc3)n12	104%	106%	104%	125%	108%	105%	94.4%	94.8%	118%	124%	100%	94.5%	117%	111%	109%	108%	105%	102%
c1ccc(-c2oc(-c3ccccc3)c3ccccc23)cc1	99.2%	104%	118%	98.2%	102%	78.7%	99%	101%	105%	90.3%	86.5%	91%	116%	102%	102%	104%	108%	110%
CC[C@@H](C)/C=C(C)/C=C/C(=O)c1c(O)c(-c2ccc(O)cc2)cn(OC2CC(=O)CCC(C)OC(=O)CC2O)c1=O (some centres undefined)	26.8%	15.8%	5.13% (active)	7.07% (active)	-19.6% (active)	57.7%	17.9%	-6.82% (active)	67.8%	4.8% (active)	13.8%	42.6%	33.6%	-7.36% (active)	-22% (active)	-4.57% (active)	-2.46% (active)	-13.7% (active)
Cc1nn(-c2ccccc2)cc1/C=C1\SC(N2CCCCC2)=NC1=O	104%	86.7%	100%	103%	95.2%	76.7%	90.1%	83.6%	66.9%	91.4%	32.1%	76.4%	86%	91.3%	128%	60.9%	99.3%	92.6%
CC(NC(=O)Oc1cccc2ccccc12)c1ccccc1 (centres undefined)	92.8%	99.7%	107%	100%	105%	103%	73.1%	103%	110%	107%	84.1%	77.6%	105%	78.1%	107%	97.9%	73.2%	107%
